Screens as filed in PubChem BioAssay.
Most compounds without a hit are left out; they make up all but 9.2% or so of the library.
NPC1 prom act – activates the NPC1 promoter; Huh7 NPC1 promoter luciferase reporter, 24 h; Potency, µM (titrated, usually from 9.22 µM), most hits filed as activators; actives 2.4% (n = 320,000); AID 485313; further: nearly all actives have a fitted effect of over 60% in size
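Luminescence read-out of NPC1 promoter-driven luciferase in stably transfected Huh7 cells; compounds delivered in DMSO and left 24 h at 37C, 5% CO2, qHTS titration format.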
ELG1 DNA repair – ELG1-dependent DNA repair inhibition; HEK293T ELG1-luciferase reporter, luminescence, 16 h; DNA damage induced by 5-fluorouridine; Potency, µM (highest dose often 46.1 µM), hits mostly inhibitors; actives 2.3% (n = 330,000); AID 504467; further: nearly all actives have a fitted effect of over 55% in size
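Luminescence from the luciferase reporter, measured 30 min after ONE-Glo reagent at room temperature, was the read-out. Beforehand, 2,000 cells per well were exposed for 16 hr at 37 °C to 5-fluorouridine together with compound or vehicle.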
FLuc modulator – firefly luciferase modulation, counter-screen for miR-21 project; purified FLuc, Km substrates, luminescence inhibition; Potency, µM (doses to about 57.5 µM), usual class: inhibitors; actives 6.9% (n = 360,000); AID 588342; further: nearly all actives have a fitted effect of over 55% in size
Target sequence (P08659 whole entry, looked up): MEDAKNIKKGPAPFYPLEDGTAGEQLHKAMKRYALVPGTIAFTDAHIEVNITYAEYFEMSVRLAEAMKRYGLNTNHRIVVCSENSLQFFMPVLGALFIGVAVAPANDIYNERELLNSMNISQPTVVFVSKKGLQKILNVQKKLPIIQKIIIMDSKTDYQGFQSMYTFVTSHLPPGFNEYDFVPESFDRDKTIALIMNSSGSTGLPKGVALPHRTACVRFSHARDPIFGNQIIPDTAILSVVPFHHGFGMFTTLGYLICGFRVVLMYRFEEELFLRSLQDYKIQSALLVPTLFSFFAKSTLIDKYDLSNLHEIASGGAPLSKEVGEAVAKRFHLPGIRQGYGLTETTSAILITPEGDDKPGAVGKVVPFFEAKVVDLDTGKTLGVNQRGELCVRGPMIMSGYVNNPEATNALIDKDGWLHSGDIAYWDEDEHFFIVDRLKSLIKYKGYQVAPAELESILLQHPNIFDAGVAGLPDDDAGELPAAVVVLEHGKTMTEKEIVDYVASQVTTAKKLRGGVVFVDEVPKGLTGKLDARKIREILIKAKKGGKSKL
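Purified P. pyralis luciferase (10nM final) with 10uM D-luciferin and 10uM ATP (Km levels) in 50mM Tris acetate pH 7.5, 10mM Mg acetate, 0.01% Tween-20, 0.05% BSA; qHTS 6-point titration, ~60 µM downward; luminescence read.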
SMN2 splice up – SMN2 splice variant enhancement | HEK293 SMN2-luciferase splicing reporter, luminescence, 30-36 h | Potency, µM (highest dose often 46.1 µM), hits mostly activators | actives 2.8% (n = 210,000); further: nearly all actives have a fitted effect of over 55% in size
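HEK293 cells carry an SMN2 minigene-luciferase reporter in which exon 7 inclusion puts luciferase in frame. Cells were seeded at 2000 cells/well, attached for 10-12 hours, then exposed to compounds for 30-36 hours at 37C before ONE-Glo luminescence.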
ELG1 genotoxic – induces genotoxicity in HEK293T cells with luciferase-tagged ELG1; HEK293T ELG1-luciferase reporter, luminescence, 16 h; Potency, µM (titrated, usually from 46 µM), most hits filed as activators; actives 1.3% (n = 330,000); further: nearly all actives have a fitted effect of over 60% in size
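Luminescence read-out: rising ELG1-luciferase signal, reflecting elevated ELG1 protein under genetic stress, flags genotoxic compounds. Cells were treated for 16 hr at 37 °C before ONE-Glo detection.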
Rab9 prom act – activators of Rab9 promoter. AID 485297. actives 2.8% (n = 320,000). Potency, µM (highest dose often 9.22 µM), actives largely listed as activators. Huh7 Rab9 promoter-luciferase reporter, luminescence, 24 h; further: nearly all actives have a fitted effect of over 60% in size
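Cell-based reporter: Huh7 stable for Rab9 promoter-driven luciferase, plated in reduced-serum medium with 10% FBS at 1500 cells/well, compound-treated 24 h at 37 °C, luminescence read after 10 min reagent.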
Numbers stand for hits; - = inactive; ? = inconclusive; . = no result given; [ ] = remark or other dose. The call rests on the fitted dose curve; in most records, active means well fitted curve in the direction sought with a large enough effect; inconclusive means small, poorly fitted or top-dose-only effect, or another doubt; inactive means no such curve, though single readings can be large; an effect the other way counts as inactive or inconclusive.

SMILES	NPC1 prom act	ELG1 DNA repair	FLuc modulator	SMN2 splice up	ELG1 genotoxic	Rab9 prom act
Cc1nn2cc(-c3ccc(-c4ccccc4)cc3)nc2s1	0.63µM	?	0.54µM	?	0.82µM	?
N/C(=N\OC(=O)Cc1cccs1)c1cccc([N+](=O)[O-])c1	-	?	?	-	-	-
CCOc1ccc(-c2cc(C(=O)NCCCN3CCOCC3)c3ccccc3n2)cc1	-	-	8.5µM	.	-	-
CCn1cc(S(=O)(=O)c2ccc(C)cc2C)c(=O)c2cc(F)c(N3CCCC3)cc21	.	.	-	.	.	.
CCCc1cc(C(=O)Nc2ccc(OC)cc2[N+](=O)[O-])cs1	-	?	12µM	.	-	-
COc1cc(OC)cc(-c2nnc(Nc3nc4c(F)cccc4s3)o2)c1	-	-	?	-	-	-
Cc1ccc(-c2nnn(CCC(=O)NC(C)(C)C)n2)cc1	-	?	?	?	-	?
COC(=O)C1=C(C)NC(=O)/C1=C\c1cc(C)n(-c2c(C)cccc2C)c1C	-	-	-	-	-	-
Cc1cc(NC(=O)c2ccco2)sc1C	2µM	?	5.4µM	.	?	2µM
CCc1ccc(NC(=O)Cn2c(=O)n(CCCCC(=O)NCc3ccccc3Cl)c(=O)c3ccccc32)cc1	.	.	-	-	.	.
c1cc(CCCc2ccncc2)ccn1	-	-	-	.	-	-
CC1CCCN(c2ccc(C(=O)Nc3ccc4c(c3)OCO4)cc2[N+](=O)[O-])C1 (stereo not given)	-	21µM	?	-[1.84 µM]	-	-
COc1ccc(Nc2nc3ccc(Cl)cc3nc2-n2nc(C)cc2C)cc1	.	.	-	.	.	.
CCc1ccc(-n2nc(CO)c(C(=O)NCCCCc3ccccc3)n2)cc1	.	.	?	-	.	.
COc1cc(Cl)c(C)cc1NC(=O)c1ccc2c(Cl)c3c(nc2c1)CCC3	.	.	-	?	.	.
Cc1cc(C)cc(NC(=O)Nc2cccnc2)c1	-	-	?	.	-	-
COc1ccc2sc3ccccc3c(=O)c2c1	?	?	6.7µM	-	?	?
CN1CCC(NC(=O)c2cc(-c3cccc(Br)c3)nc3ccccc23)CC1	-	-	-	.	?	-
COc1cccc(/C=C2\SC(=S)N(CCC(=O)NC3C=CS(=O)(=O)C3)C2=O)c1 (stereo not given)	-	4.6µM	4.8µM	.	-	-
CN(CC(=O)Nc1ccccc1Br)CC(=O)Nc1ccccc1C(F)(F)F	-	-	-	.	-	-
CCC(C(=O)Nc1cc(OC)cc(OC)c1)n1nc(-c2ccc(C)c(C)c2)ccc1=O (stereo not given)	.	.	-	.	.	.
COc1ccc(C(=O)NNC(=O)C(=O)Nc2ccc(C)cc2)cc1	-	-	-	.	-	-
Cc1occc1C(=O)O/N=C(\N)c1ccccc1	0.447µM	?	1.9µM	.	?	0.447µM
CC(C)c1ccc(S(=O)(=O)c2cnc(SCC(=O)Nc3ccc(F)cc3F)nc2N)cc1	.	.	-	.	.	.
COc1ccc(-n2nc(C(=O)NCC(=O)NC3CCCCCC3)c3ccccc3c2=O)cc1OC	-	18.3µM	?	.	-	-
SMILES	NPC1 prom act	ELG1 DNA repair	FLuc modulator	SMN2 splice up	ELG1 genotoxic	Rab9 prom act
O=C(Cn1c(=O)n2nc(-c3cccc(F)c3)nc2c2ccccc21)N1CCN(c2ccccc2F)CC1	.	.	-	.	.	.
O=C(NCc1cccs1)C(=O)NCC(c1ccco1)N1CCN(c2ccccc2F)CC1 (stereo not given)	-	18µM	-	-	-	-
Cc1[nH]c(C)c(S(=O)(=O)NCCc2ccccc2)c1C(=O)N1CCCCC1	-	-	-	.	-	-
CN(C)c1ccc(C2Nc3ccccc3C(=O)N2CCCN2CCOCC2)cc1 (stereo not given)	-	?	4.78µM	.	-	-
CC(C)CN1CCc2nc(N3CCN(c4ncccn4)CC3)ncc2C1	.	.	-	.	.	.
Cc1nc(N)sc1N=Nc1ccccc1C(F)(F)F	?	?	12µM	.	?	2.8µM
Cc1ccc(S(=O)(=O)Cc2nc(-c3ccc(C(=O)NCc4ccccc4)cc3)oc2C)cc1	.	.	-	.	.	.
O=C(CC(c1ccco1)S(=O)(=O)c1ccccc1)c1ccccc1 (stereo not given)	-	-	21µM	.	-	-
Cc1cccc(/C=C/c2onc(C)c2S(=O)(=O)N2CCC(C(=O)NC(C)C)CC2)c1	-	?	-	.	-	-
CC1CCc2sc(C(=O)NNS(=O)(=O)c3ccc(F)c(F)c3F)cc2C1 (stereo not given)	-	?	10.7µM	.	-	-
COc1ccc(-n2nc(C(=O)NCC(=O)N3CC(C)CC(C)C3)c3ccccc3c2=O)cc1OC (stereo not given)	-	?	?	.	-	-
COc1ccc(-c2nnc(NC(=O)c3ccco3)s2)cc1	3.5µM	?	1.5µM	.	?	0.79µM
COc1cccc(-c2nc3ccc(C(=O)NC(C)Cc4cccnc4)cc3o2)c1 (stereo not given)	2.2µM	?	9.5µM	.	?	2.8µM
COc1ccc(-c2nsc(NC(=O)c3oc4ccccc4c3C)n2)cc1	.	.	?	-	.	.
Cc1ccc(S(=O)(=O)C(CNS(=O)(=O)c2ccc(F)c(C(F)(F)F)c2)c2ccco2)cc1 (stereo not given)	.	.	-	.	.	.
COCc1nc2oc3ccc(F)cc3c(=O)c2cc1C(=O)OC	2.8µM	?	?	.	?	?
Cc1ccc(S(=O)(=O)N2CCOCC2)cc1C(=O)N1CCN(c2ncccn2)CC1	-	-	-	.	-	-
Cc1ccccc1NC(=O)c1cc2ccccn2n1	3.5µM	?	3.4µM	.	?	1.4µM
O=C(CSc1nnc(SCc2ccccc2)s1)N/N=C/c1c(Cl)cccc1Cl	-	-	?	-	-	-
COC(=O)C1=NN(C(=O)c2ccccc2)C(C)(O)C1 (stereo not given)	-	?	-	-	-	-
CC(C)CN(C(=O)c1ccc(=O)n(C)n1)c1nc2ccccc2s1	-	?	-	20µM	-	-
Cc1cc2c(cc1C)N(CC(=O)N1CCCC1)C(=O)CC(c1ccccc1)=N2	-	?	13µM	-	?	-
Cn1c(N=NC(=O)c2ccccc2)c(O)c2ccccc21	0.708µM	?	0.849µM	1.26µM	?	0.562µM
CSc1ncccc1C(=O)OCC(=O)c1cc(C)n(CC2CCCO2)c1C (stereo not given)	1.12µM	?	0.601µM	.	?	0.398µM
CC(=Nc1ccc(C)cc1)c1sc2ccccc2c1O	1.8µM	?	0.43µM	0.63µM	0.73µM	0.89µM
CCCCN(Cc1ccccc1)S(=O)(=O)c1cc(Br)cc2c1N(C(=O)C1CC1)CC2	.	.	-	-	.	.
O=C(CN1C(=O)NC2(CCCC2)C1=O)Nc1ccc(F)c([N+](=O)[O-])c1	-	-	-	.	-	-
COC(=O)c1sccc1NC(=O)/C=C/c1ccc(Cl)cc1Cl	?	?	?	11.2µM	?	?
O=C(NC1=NCCS1)c1ccc(OCC2CCCO2)cc1 (stereo not given)	0.4µM	?	?	10µM	?	0.35µM
O=C(/C=C/c1c(F)cccc1Cl)c1ccc(F)cc1	-	?	6.7µM	-	-	-
